Test results from PubChem BioAssay (NCI).
Compounds without any hit were thinned out: in the full panel of roughly 83,000, 20% have a hit.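 48-hour exposure, single concentration, 96-well plates; percent growth endpoint where 0 means no net growth. Active: below 10.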 Active and inactive are the calls of the source.

These molecules were tested on T-47D breast (assay: NCI-60 one-dose screen, 48 h (100 = growth as untreated, 0 = no growth, -100 = all killed)). Details: 10 µM unless noted.

Row | Compound | growth
1 | O=C1Nc2ccccc2/C1=C/C(=O)c1ccc(N2CCOCC2)cc1 | 81.1% (inactive)
2 | COc1ccc2nc3c(cc2c1)C(=O)CC(C(F)(F)F)C3 (stereo not drawn) | 41.1% (inactive)
3 | CNC(=O)c1cc(Oc2ccc3nc(NC(=O)c4ccc5ncccc5c4)sc3c2)ccn1 | 51.3% (inactive)
4 | N#Cc1c(Cl)nc(SCC2CO2)nc1-c1ccccc1 (stereo not drawn) | 97.3% (inactive)
5 | CCCCCCCCCN(CCCCCCCCC)C(C)C(=O)c1ccc2cc(Br)c3ccccc3c2c1 (stereo not drawn) | 79.8% (inactive)

These molecules were tested on BT-549 breast in the same assay as above. Details: 10 µM unless noted.

Row | Compound | growth
6 | O=[N+]([O-])c1cc([N+](=O)[O-])c(C(F)(F)F)cc1NN=C(c1ccc(O)cc1)c1ccc(O)cc1 | 132% (inactive)
7 | O=C(COc1cccc(/C=C2\Oc3ccccc3C2=O)c1)c1ccc([N+](=O)[O-])cc1 | 110% (inactive)
8 | COc1cc(NCc2cn(-c3ccc(C(=O)O)cc3)nc2-c2ccc(C(=O)O)cc2)cc(OC)c1OC | 96.2% (inactive)
9 | COc1ncc(-c2ccc3nccc(C#CCCCCC(=O)NO)c3c2)cc1NS(=O)(=O)c1ccc(F)cc1F | -13.2% (active)
10 | O=C(O)CSCc1nnc2n(Cc3ccccc3)c(=O)c3c4c(sc3n12)CCCC4 | 101% (inactive)
11 | C[C@]12CCc3nc(Nc4ccccc4)sc3C1=CC[C@@H]1[C@@H]2CC[C@]2(C)/C(=N/NC(N)=S)CC[C@@H]12 | 35.4% (inactive)
12 | C=C(C)C1CCC2(C(=O)O)CCC3(C)C(CCC4C5(C)CCC(OC(=O)NCc6ccccc6)C(C)(C)C5CCC43C)C12 (stereo not drawn) | 64.8% (inactive)
13 | CC(C)=CCC[C@](C)(O)[C@H]1CC[C@]2(C)[C@@H]1CC[C@@H]1[C@@]3(C)CC/C(=N/O)C(C)(C)[C@@H]3CC[C@]12C | 1.19% [100 µM] (active)
